Bioassay records: PubChem, The Scripps Research Institute Molecular Screening Center
Sampled rows, rich in hits. Any-hit rate of the full collection: about 2.4%.
CHRM1 PAM: potentiates human M1 receptor response to acetylcholine | CHO-K1 hM1, Fluo-8 calcium fluorescence, ACh EC20; 0% = ACh EC20, 100% = maximal ACh | activation, % at 3 µM | 0.088% of 360,000 active; in the data active = activation above about 19%, passing the limit was not always enough
Target sequence (P11229 whole entry, looked up): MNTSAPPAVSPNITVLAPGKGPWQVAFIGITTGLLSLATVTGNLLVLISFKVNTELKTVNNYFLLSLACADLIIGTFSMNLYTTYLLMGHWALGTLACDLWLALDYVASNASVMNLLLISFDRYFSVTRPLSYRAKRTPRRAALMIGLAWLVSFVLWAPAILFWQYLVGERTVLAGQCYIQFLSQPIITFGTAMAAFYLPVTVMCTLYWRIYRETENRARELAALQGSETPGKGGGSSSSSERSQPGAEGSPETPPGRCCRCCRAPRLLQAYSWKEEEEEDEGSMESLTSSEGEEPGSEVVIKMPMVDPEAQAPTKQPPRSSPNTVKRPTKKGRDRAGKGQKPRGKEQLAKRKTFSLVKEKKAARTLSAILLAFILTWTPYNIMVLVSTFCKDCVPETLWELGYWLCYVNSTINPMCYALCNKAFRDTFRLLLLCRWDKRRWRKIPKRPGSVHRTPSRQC
CHO-K1 Ca ag: counter-screen for M1 agonists: effect in parental CHO-K1 cells | activation, % at 3 µM | AID 602248 | 0.48% of 360,000 active | Fluo-8 calcium fluorescence; scaled to maximal ATP response, vehicle zero; in the data active = activation above about 15%;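 note: untransfected CHO-K1 host cells lacking M1 receptor as counterscreen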
M1 ag: agonists of human M1 muscarinic receptor; CHO-K1 hM1, Fluo-8 calcium fluorescence, agonist mode; 0% DMSO, 100% acetylcholine EC100; activation, % at 3 µM; 0.33% of 360,000 active; AID 588814;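 active = activation above the run's mean compound activation plus 3 SD, cut at about 16% in these data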;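 note: peak over basal fluorescence ratio within a 140 s kinetic read after compound addition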
CHO-K1 Ca PAM: counter-screen for M1 PAMs: effect in parental CHO-K1 cells. ATP EC20, Fluo-8 calcium fluorescence; 0% at ATP EC20, 100% at ATP max. 0.02% of 360,000 active. AID 602247. activation, % at 3 µM;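 active = activation above the run cutoff, the mean activation of all test compounds plus 3 SD, cut at about 40% in these data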;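 note: peak over basal fluorescence ratio in a 140 s read after ATP addition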
CHO-K1 Ca antag: nonselective inhibitor or artifact in parental CHO-K1 cells | inhibition, % at 3 µM | 0.6% of 360,000 active | ATP-induced calcium, Fluo-8 fluorescence | AID 602250;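 active = inhibition above a per-plate cutoff, the plate's mean sample inhibition plus 3 SD, cut at about 24% in these data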
CHRM1 antagonist: blocks human M1 muscarinic receptor | inhibition, % at 3 µM | P11229 | 1.3% of 360,000 active | CHO-K1 hM1, Fluo-8 calcium fluorescence, ACh EC80 antagonist | AID 588852;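 active = percent inhibition above its own plate's cutoff, namely the mean of that plate's compound wells plus 3 SD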;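 note: peak over basal fluorescence ratio during 140 s after agonist addition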
Hits are given with their value; - = inactive.

SMILES	CHRM1 PAM	CHO-K1 Ca ag	M1 ag	CHO-K1 Ca PAM	CHO-K1 Ca antag	CHRM1 antagonist
CCN(CC)CCN1C(=O)C2C3c4ccccc4C(c4ccccc43)C2C1=O (stereo unspecified)	-	-	-	-	-	-
Oc1ccccc1/C=N/n1c(COc2ccccc2)n[nH]c1=S	-	-	-	-	-	-
O=C(Nc1ccc2c(c1)OCCO2)c1c(Cl)cccc1Cl	-	-	-	-	-	32
Cc1ccc(OCC(=O)N2CCCCC2)c(Br)c1	27	-	-	-	-	-
COc1ccc(-c2n(CC(=O)OC3CC(C)CCC3C(C)C)c3ccccc3[n+]2C)cc1 (stereo unspecified)	-	-	-	-	24	28
Cc1cccc(NC(=S)N(CCCN2CCCC2)Cc2cccn2Cc2ccc(Cl)cc2)c1	-	16.6	-	-	-	-
O=c1ccc(-c2ccc(S(=O)(=O)NCC3CCN(Cc4ccccc4F)CC3)s2)n[nH]1	-	-	-	-	-	92.6
COc1ccc(C(=O)Nc2ccc(C)cn2)cc1S(=O)(=O)N1CCCc2ccccc21	-	-	-	-	-	23
CC(C)CNC(=O)NC(=O)COc1ncnc2sccc12	-	-	-	-	-	-
Cc1nc2ccc(S(=O)(=O)NCC(=O)Nc3ccc(F)cc3)cc2s1	-	-	-	-	-	-
O=[N+]([O-])c1ccc(S(=O)(=O)N2CCN(C3CCN(Cc4ccccc4)CC3)CC2)cc1	-	-	-	-	-	-
CC1=C(C(=O)N2CCOCC2)CC(CC(=O)NCCCN(C)C)C(=O)N1Cc1ccc(F)cc1 (stereo unspecified)	-	-	-	-	-	-
COc1ccc(-c2cc3c(c4c2ccn4C)C2CCC3C2)cc1F (stereo unspecified)	-	-	-	-	24	-
Cc1ccc(S(=O)(=O)N2CCC(C(=O)OCC(=O)N(C)C3CCCCC3)CC2)cc1C	-	-	-	-	-	-
COc1cccc(-c2c(NC(=O)c3ccco3)n(-c3ccc(C)cc3)nc(C)c2=O)c1	-	-	-	-	32	-
CCN(CC)c1ccc2c(-c3ccc(S(=O)(=O)O)cc3S(=O)(=O)[O-])c3ccc(=[N+](CC)CC)cc-3oc2c1	-	41	86	-	-	-
CCN(CC)CC(=O)N1N=C(c2cccs2)CC1c1ccco1 (stereo unspecified)	-	-	-	-	-	51
O=C(CCc1ccccc1)NC1(Cc2ccccc2)CCN(CCc2cccs2)C1=O (stereo unspecified)	-	-	-	-	-	-
O=C(N/C(=C/c1ccco1)C(=O)N1CCCCCC1)c1cccs1	-	-	-	-	-	-
N=c1sc2ccccc2n1-c1ccccc1	-	-	-	-	-	-
COc1ccc(-c2coc3c(C(=O)NCc4ccc(OC)c(OC)c4)cccc23)c(C)c1	-	-	-	-	-	44
CC(C)C(NS(=O)(=O)c1ccc(Br)s1)C(=O)O (stereo unspecified)	-	-	-	-	-	-
C=CCNC(=S)NNC(=O)c1cccn(Cc2ccc(Cl)cc2)c1=O	-	-	-	-	-	-
O=C1CCCc2[nH]nc(-c3cccnc3)c21	-	-	-	-	26.0	-
COc1cc(/C=N/N2CCCCC2)cc([N+](=O)[O-])c1O	-	-	25	-	-	-
SMILES	CHRM1 PAM	CHO-K1 Ca ag	M1 ag	CHO-K1 Ca PAM	CHO-K1 Ca antag	CHRM1 antagonist
COc1cc(S(=O)(=O)N2CCN(Cc3ccccc3)CC2)ccc1Br	-	-	-	-	47.5	-
CN1CCN(c2ccc(NC(=O)COc3ccccc3[N+](=O)[O-])cc2)CC1	-	-	-	-	-	-
CCOC(=O)C1CCCN(C(=S)Nc2ccc(Nc3ccccc3)cc2)C1 (stereo unspecified)	-	-	77.8	-	-	79.5
O=C(COC(=O)Cc1cn2ccsc2n1)NCc1ccc2c(c1)OCO2	-	-	-	-	-	-
CCOC(=O)C1CCN(C(=O)c2cccs2)CC1	-	-	-	-	-	-
CCC(C)N(C)Cc1cccc(C2(O)CCN(S(=O)(=O)c3ccc(F)c(C)c3)CC2)c1 (stereo unspecified)	-	-	-	-	-	81.4
